Consider 33 molecules from PubChem BioAssay AID2061166 (Soto Lab, Mitchell Center for Alzheimers Disease and …, 2025).

For this assay, the target named is Microtubule-associated protein tau (Homo sapiens) (UniProt P10636). Briefly: inhibitors of seeded tau aggregation, primary screen, biochemical, seed amplification, ThT fluorescence (AID 2061166). Conditions: Recombinant tau seeded by AD brain, ThT fluorescence AUC; at 100 µM; active compounds read high.

Structures are written as SMILES. A number with no mark means an inactive call. The source made the active and inactive calls.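 How the source made its calls: active means mean tau seeding fluorescence area under 1% of vehicle, meaning inhibition above a set limit; inactive means the rest.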

Sequence of Microtubule-associated protein tau (Homo sapiens) (P10636 whole entry, looked up): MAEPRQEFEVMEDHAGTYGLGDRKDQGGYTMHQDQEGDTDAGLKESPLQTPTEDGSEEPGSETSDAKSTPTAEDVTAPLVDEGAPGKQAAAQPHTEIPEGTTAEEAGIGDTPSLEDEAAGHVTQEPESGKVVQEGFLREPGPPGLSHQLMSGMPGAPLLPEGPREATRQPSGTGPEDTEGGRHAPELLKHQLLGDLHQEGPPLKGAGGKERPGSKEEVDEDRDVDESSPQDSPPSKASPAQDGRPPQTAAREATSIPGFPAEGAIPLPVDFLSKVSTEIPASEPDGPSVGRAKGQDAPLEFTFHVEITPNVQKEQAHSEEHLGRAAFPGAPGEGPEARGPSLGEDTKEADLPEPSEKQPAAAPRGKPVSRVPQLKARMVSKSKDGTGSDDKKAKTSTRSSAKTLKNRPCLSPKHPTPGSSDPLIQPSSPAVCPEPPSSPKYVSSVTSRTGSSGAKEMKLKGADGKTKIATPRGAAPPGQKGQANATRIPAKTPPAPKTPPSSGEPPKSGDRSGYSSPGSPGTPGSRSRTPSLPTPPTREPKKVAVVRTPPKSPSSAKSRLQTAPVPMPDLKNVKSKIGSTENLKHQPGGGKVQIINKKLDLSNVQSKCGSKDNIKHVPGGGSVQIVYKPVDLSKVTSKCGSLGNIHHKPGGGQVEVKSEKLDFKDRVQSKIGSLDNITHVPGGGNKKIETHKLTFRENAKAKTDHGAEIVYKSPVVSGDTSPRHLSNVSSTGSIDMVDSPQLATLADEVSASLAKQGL

Consider `CO/N=C(\C(=O)NC1C(=O)N2C(C(=O)[O-])=C(C[N+]3(C)CCCC3)CSC12)c1csc(N)n1` (stereo not drawn), for which the inhibition (commonly the change of the read-out against control, counted positive when it falls) was 53.1%.

In the case of `CCN(CC)CC#CCOC(=O)C(O)(c1ccccc1)C1CCCCC1` (stereo not drawn), the inhibition is -0.433%.

On to `CCC1(O)C(=O)OCc2c1cc1n(c2=O)Cc2cc3c(CN(C)C)c(O)ccc3nc2-1` (stereo not drawn), for which the inhibition is 91.5%.

`CC(=O)Oc1ccccc1C(=O)O`: the inhibition is 2.58%.

Turning to `CN(CCOc1ccc(CC2SC(=O)NC2=O)cc1)c1ccccn1` (stereo not drawn), the inhibition was -61%.

`Cc1cc(=O)n(-c2ccccc2)n1C`: the inhibition was 8.96%.

As to `CCCCN1CCCCC1C(=O)Nc1c(C)cccc1C` (stereo not drawn), the inhibition was 7.03%.

Regarding `O=S(=O)(O)c1cc(S(=O)(=O)O)c2c(N=Nc3ccccc3)c(O)ccc2c1`, the inhibition was 39%.

Take `Nc1nc2[nH]cc(CCc3ccc(C(=O)NC(CCC(=O)O)C(=O)O)cc3)c2c(=O)[nH]1` (stereo not drawn): the inhibition is 15.2%.

For the molecule `C#CC1(O)CCC2C3CCC4=Cc5oncc5CC4(C)C3CCC21C` (stereo not drawn), the inhibition was 45.1%.

Turning to `NC(=O)N1CCC(CC(=O)N2CCC(C3c4ncc(Br)cc4CCc4cc(Cl)cc(Br)c43)CC2)CC1` (stereo not drawn), the inhibition was 20.1%.

Take `N=c1ccc2nc3ccc(N)cc3sc-2c1`: the inhibition is 100% (active).

In the case of `CN(C)CCc1c[nH]c2ccc(Cn3cncn3)cc12`, the inhibition was -4.86%.

Regarding `CC(OC1OCCN(Cc2n[nH]c(=O)[nH]2)C1c1ccc(F)cc1)c1cc(C(F)(F)F)cc(C(F)(F)F)c1` (stereo not drawn), the inhibition was 60.4%.

Turning to `CS(=O)(=O)c1ccc(C(=O)Nc2ccc(Cl)c(-c3ccccn3)c2)c(Cl)c1`, the inhibition was 44%.

`CCc1nc(N)nc(N)c1-c1ccc(Cl)cc1`: the inhibition was -7.97%.

As for `CC1OC(OCC2OC(Oc3c(-c4ccc(O)c(O)c4)oc4cc(O)cc(O)c4c3=O)C(O)C(O)C2O)C(O)C(O)C1O` (stereo not drawn), the inhibition is 28.7%.

As to `Cc1ccc2c(c1)c1c(n2CCc2ccc(C)nc2)CCN(C)C1`, the inhibition was -29.9%.

As for `NC(=O)OCC(COC(N)=O)c1ccccc1`, the inhibition is -8.84%.

Regarding `O=C(C=Cc1ccc(O)c(O)c1)OC(Cc1ccc(O)c(O)c1)C(=O)O` (stereo not drawn), the inhibition was 95%.

Consider `Cc1ncc(CO)c(CO)c1O` (tested in a mixture with another compound), for which the inhibition is 21.6%.

As for `Clc1cccc(Cl)c1NC1=NCCN1`, the inhibition was -11.7%.

Take `NC(=O)c1cn(Cc2c(F)cccc2F)nn1`: the inhibition is -11.5%.

On to `O=C(OC1CN2CCC1CC2)N1CCc2ccccc2C1c1ccccc1` (stereo not drawn), for which the inhibition was -37.8%.

As to `CN1CC(C(=O)NC2(C)OC3(O)C4CCCN4C(=O)C(Cc4ccccc4)N3C2=O)CC2c3cccc4[nH]cc(c34)CC21` (stereo not drawn), the inhibition was 34.2%.

Take `COC1CC2CCC(C)C(O)(O2)C(=O)C(=O)N2CCCCC2C(=O)OC(C(C)CC2CCC(O)C(OC)C2)CC(=O)C(C)/C=C(\C)C(O)C(OC)C(=O)C(C)CC(C)/C=C/C=C/C=C/1C` (stereo not drawn): the inhibition was 14%.

In the case of `CCc1c2c(nc3ccc(OC(=O)N4CCC(N5CCCCC5)CC4)cc13)-c1cc3c(c(=O)n1C2)COC(=O)C3(O)CC` (stereo not drawn), the inhibition was 46.1%.

For `CC12CC3(O)OC(O1)C1(COC(=O)c4ccccc4)C3CC21OC1OC(CO)C(O)C(O)C1O` (stereo not drawn), the inhibition was -50%.

With `CCOC(=O)C1=C(C)NC(C)=C(C(=O)OC)C1c1cccc(Cl)c1Cl` (stereo not drawn), the inhibition was 51.7%.

For the molecule `Cc1ccsc1C(=CCCN1CCCC(C(=O)O)C1)c1sccc1C` (stereo not drawn), the inhibition was 3.27%.

As for `Oc1ccc(/C=C/c2cc(O)cc(O)c2)cc1`, the inhibition is 16.9%.

With `Nc1c2c(nc3ccccc13)CCCC2`, the inhibition is 20.6%.

As to `COc1cc(C(=O)NCc2ccc(OCCN(C)C)cc2)cc(OC)c1OC`, the inhibition was 10.7%.
